Reference: ChEMBL document CHEMBL4808148, “HDAC6 screening dataset using tau-based substrate in an enzymatic assay yields selective inhibitors and activators” (2021)
The whole screen tested about 5,600 compounds, of which about 390 (7%) showed an effect of 50% or more. For the sample, strong results were picked, then their nearest neighbours and some compounds at random. Starred links: 1 amine or outer side, 2 acyl side, 3 side chain; linkers in the order of their positions; H or OH if unused. Positions of bridges follow the written chain, without caps; N, C: chain ends. Non-standard residues stand in square brackets, D forms with d. Residues, ends and D or L forms follow the SMILES beside them. Chains are numbered I, II in the order given. Actinocin(9to1) = Cc1c2oc3c(C)ccc(C(=O)[*:1])c3nc-2c(C(=O)[*:2])c(N)c1=O; NMeV = CN[C@H](C(=O)O)C(C)C; Sar = CNCC(=O)O

Key:
[1] = molecular target: T1, Protein deacetylase HDAC6 (Homo sapiens) (UniProt Q9UBN7); details: at 10 µM
T1 sequence (whole entry): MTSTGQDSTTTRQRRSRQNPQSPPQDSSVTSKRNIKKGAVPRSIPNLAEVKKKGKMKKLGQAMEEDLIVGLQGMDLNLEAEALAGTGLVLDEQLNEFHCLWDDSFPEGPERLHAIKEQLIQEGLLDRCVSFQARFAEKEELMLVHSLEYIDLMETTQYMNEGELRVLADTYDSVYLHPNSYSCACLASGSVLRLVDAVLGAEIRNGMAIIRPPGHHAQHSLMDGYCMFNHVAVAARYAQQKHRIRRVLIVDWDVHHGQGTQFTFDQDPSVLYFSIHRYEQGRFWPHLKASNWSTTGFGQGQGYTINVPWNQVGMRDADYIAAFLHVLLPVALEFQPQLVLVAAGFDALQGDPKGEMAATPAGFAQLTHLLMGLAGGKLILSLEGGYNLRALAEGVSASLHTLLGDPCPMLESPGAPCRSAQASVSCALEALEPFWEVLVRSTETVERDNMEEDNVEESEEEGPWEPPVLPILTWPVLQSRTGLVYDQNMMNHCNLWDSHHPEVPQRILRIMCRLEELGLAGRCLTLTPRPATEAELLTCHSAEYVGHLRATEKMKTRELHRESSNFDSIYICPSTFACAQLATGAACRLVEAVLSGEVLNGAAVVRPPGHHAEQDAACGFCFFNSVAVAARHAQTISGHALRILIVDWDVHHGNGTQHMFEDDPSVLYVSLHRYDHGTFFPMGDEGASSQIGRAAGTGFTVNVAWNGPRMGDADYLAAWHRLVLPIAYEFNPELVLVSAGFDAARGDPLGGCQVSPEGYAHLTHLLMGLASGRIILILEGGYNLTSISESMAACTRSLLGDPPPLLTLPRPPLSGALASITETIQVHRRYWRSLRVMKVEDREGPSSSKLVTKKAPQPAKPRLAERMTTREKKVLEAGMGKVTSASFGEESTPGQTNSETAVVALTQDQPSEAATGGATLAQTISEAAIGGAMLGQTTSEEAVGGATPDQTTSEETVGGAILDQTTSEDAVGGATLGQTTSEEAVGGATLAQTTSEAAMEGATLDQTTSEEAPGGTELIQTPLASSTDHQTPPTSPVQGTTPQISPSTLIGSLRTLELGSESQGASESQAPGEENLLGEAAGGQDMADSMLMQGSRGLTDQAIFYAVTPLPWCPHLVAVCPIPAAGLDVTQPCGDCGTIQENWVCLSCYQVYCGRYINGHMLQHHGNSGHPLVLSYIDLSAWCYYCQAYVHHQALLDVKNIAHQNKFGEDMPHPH

[2] = molecular target: Protein deacetylase HDAC6 (Homo sapiens) (UniProt Q9UBN7); details: at 10 µM; remark: listed apart in the source

Row | Molecule | inhibition [1] [%] | inhibition [2] [%]
1 | Cc1cccc(CCN2CCC(C(=O)c3ccc(NS(C)(=O)=O)cc3)CC2)n1 | 25.6 | 
2 | COc1ccc(C(=O)NCc2cccnc2)cc1C(=O)NCc1cccnc1 | 11.5 | 
3 | CCOC(=O)C1=C(C)NC(=S)NC1c1cccc(O)c1 (stereo unspecified) | 7.87 | 
4 | O=C(O)CCC/C=C\CC1C(O)CC(O)C1/C=C/C(O)COc1cccc(Cl)c1 (racemic) | 7.35 | 
5 | c1ccc(-c2ccc(CNc3nc(-c4ccccn4)nnc3-c3ccccc3)cc2)cc1 | 58.9 | 
6 | Cc1c2oc3c(C)ccc(C(=O)N[C@@H]4C(=O)N[C@@H](C(C)C)C(=O)N5CCC[C@H]5C(=O)N(C)CC(=O)N(C)[C@@H](C(C)C)C(=O)O[C@@H]4C)c3nc-2c(C(=O)N[C@@H]2C(=O)N[C@@H](C(C)C)C(=O)N3CCC[C@H]3C(=O)N(C)CC(=O)N(C)[C@@H](C(C)C)C(=O)O[C@@H]2C)c(N)c1=O (I: TVP[Sar][NMeV] / II: TVP[Sar][NMeV]; ester I:1-I:C, II:1-II:C; linker I:N-II:N via Actinocin(9to1)) | 21 | 
7 | Nc1nc(N)c(N=O)c(OCC2CCCCC2)n1 | 81.8 | 
8 | CC(C)[C@@H](C)/C=C/[C@@H](C)[C@H]1CC[C@H]2/C(=C/C=C3\C[C@@H](O)CC[C@@H]3C)CCC[C@]12C | 11.8 | 
9 | Nc1ncnc2c1ncn2[C@H]1CC[C@@H](CO)O1 | 46 | 
10 | Nc1nc(Nc2ccc(S(N)(=O)=O)cc2)nn1C(=O)c1c(F)cccc1F | 38.5 | 
11 | Chlorophyllin (sodium copper salt), CHEMBL5308389 |  | 19.3
12 | COc1cc(C(=O)NS(=O)(=O)c2ccccc2C)ccc1Cc1cn(C)c2ccc(NC(=O)OC3CCCC3)cc12 | 73.7 | 
13 | C/C(=C\CNc1ncnc2[nH]cnc12)CO | 5.74 | 
14 | OCc1c[nH]c2ccccc12 | 2.93 | 
15 | BISMUTH SUBSALICYLATE, CHEMBL1120 |  | 12.2
16 | C=C[C@@H]1C[C@]1(NC(=O)[C@@H]1C[C@@H]2CN1C(=O)[C@H](C(C)(C)C)NC(=O)O[C@@H]1C[C@H]1CCCCCc1nc3ccc(OC)cc3nc1O2)C(=O)NS(=O)(=O)C1CC1 | 0.36 | 
17 | COc1cc(N2CCC(N3CCN(C)CC3)CC2)ccc1Nc1ncc(Cl)c(Nc2ccccc2S(=O)(=O)C(C)C)n1 | 17.9 | 
18 | O=C(O)COCCN1CCN(C(c2ccccc2)c2ccc(Cl)cc2)CC1 (stereo unspecified) | -6.57 | 
19 | NC(=O)N/N=C/c1ccc(Oc2ccc(F)cc2)cc1 | 2.96 | 
20 | CCOc1ccc(-n2c(C(C)N(Cc3cccnc3)C(=O)Cc3ccc(F)c(C(F)(F)F)c3)nc3ncccc3c2=O)cc1 (racemic) | -3.08 | 
21 | O=C(c1cccc(Br)c1)N1CCC(N2CCCC2)CC1 | 1.11 | 
22 | COc1ccc(C(=O)/C(Cc2cc(OC)c(OC)c(OC)c2)=C(\C(=O)O)c2ccc3c(c2)OCO3)cc1 | 26.5 | 
23 | CCC(CC)(CC(=O)Nc1cccc(/C=C/c2nc(C3CCC3)cs2)c1)C(=O)O | 87.3 | 

Row | Molecule | inhibition [1] [%] | inhibition [2] [%]
24 | Cc1ccc(-c2ncn(-c3ccc(Nc4nccc(-c5cccc(N6CCOCC6)c5)n4)cc3)n2)cn1 | 0.35 | 
25 | COCC(O)Cn1ccnc1[N+](=O)[O-] (stereo unspecified) | 2.38 | 
26 | Cc1ccc(-n2nc(C(C)(C)C)cc2NC(=O)Nc2ccc(OCCN3CCOCC3)c3ccccc23)cc1 | 71.1 | 
27 | OC[C@H]1OC(O)[C@H](F)[C@@H](O)[C@H]1O (stereo partly specified) | -0.45 | 
28 | CCc1cnc(N2CCC(c3nc(COc4ccc(-n5cnnn5)cc4)cs3)CC2)nc1 | 14.7 | 
29 | CCOC(=O)Nc1ccc2c(c1)N(C(=O)CCN1CCOCC1)c1ccccc1S2 | -0.7 | 
30 | Cc1cc(Cn2nnc3c(-c4ccco4)nc(N)nc32)ccc1N | -1.08 | 
31 | Nc1nc(NC[C@H]2CC[C@H](CNS(=O)(=O)c3cccc4ccccc34)CC2)nc2ccccc12 | 9.28 | 
32 | Cc1cccc(Nc2cc(Cl)nc(SCC(=O)O)n2)c1C | 9.22 | 
33 | C/C(=N\N=C(/S)N/N=C(\S)Nc1ccccc1Cl)c1ccccn1 | 41.4 | 
34 | CCC/C=C1\OC(=O)C2=C1CCC=C2 | 39.5 | 
35 | O=C(O)C1CCCN(CCC=C(c2ccccc2)c2ccccc2)C1 (stereo unspecified) | 18.1 | 
36 | Cc1cc(SCc2sc(-c3ccc(C(F)(F)F)cc3)nc2C)ccc1OCC(=O)O | 46.6 | 
37 | C=CC(C)(C)c1cc(/C=C/C(=O)c2ccc(O)cc2)c(OC)cc1O | 75.1 | 
38 | CC#CCC(C)[C@H](O)/C=C/[C@@H]1[C@H]2C/C(=C/CCCC(=O)O)C[C@H]2C[C@H]1O (stereo partly specified) | -9.51 | 
39 | N#Cc1ccc(N(Cc2ccc(Br)cc2)n2cnnc2)cc1 | 7.87 | 
40 | Cc1cnc(NC(=O)Nc2cc(Br)c(C)cc2OC[C@@H]2CNCCO2)cn1 | -8.01 | 
41 | O=C(Nc1cccnc1)c1cc(-c2ccnc(F)c2)ccc1OCc1ccccc1 | 9.93 | 
42 | NS(=O)(=O)c1cc2c(cc1Cl)N=C(CSCc1ccccc1)NS2(=O)=O | 78.4 | 
43 | CCCCc1nc2ccn(CC(=O)N(C)C)c(=O)c2n1Cc1ccc(-c2ccccc2-c2nnn[nH]2)cc1 | 0.96 | 
44 | N#Cc1c(N)nc(SCc2ncc[nH]2)c(C#N)c1-c1ccc(O)cc1 | 54.7 | 
45 | Cc1[nH]c(/C=C2\C(=O)Nc3ccc(F)cc32)c(C)c1C(=O)NC[C@H](O)CN1CCOCC1 | 34 | 
46 | CHLOROPHYLLIDECOPPER COMPLEX SODIUM SALT, CHEMBL5308389 |  | 8.12
